A short description of test [1]: growth inhibition of DIPG glioma cells, dose response, cell-based, SU-DIPG-XVII, MIPE5.0, CellTiter-Glo, qHTS (AID 1347060; cut-off not given, nearly all actives have AC50 up to about 26 µM;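 on AC50: cells exposed to compound for 48 hours before viability readout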). To be noted: SU-DIPG-XVII viability, CellTiter-Glo ATP luminescence. A general note: ATP-based viability assays read luminescence as a measure of living cells.
Test [2] in a line: growth inhibition of DIPG glioma cells, dose response, cell-based, SU-DIPG-XIII, MIPE5.0, CellTiter-Glo, qHTS (AID 1347064; cut-off not given, nearly all actives have AC50 up to about 23 µM;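 on AC50: cells exposed to compound for 48 hours before the viability read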). The following applies: SU-DIPG-XIII viability, CellTiter-Glo ATP luminescence.
The nature of test [3]: viability loss in pontine glioma line – cell-based, SU-DIPG-XXV, MIPE5.0, CellTiter-Glo, qHTS, dose response (AID 1347065; cut-off not given, nearly all actives have AC50 up to about 26 µM;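 further: cells exposed to compound for 48 hours before ATP readout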). The following applies: CellTiter-Glo ATP luminescence.
Test [4] can be described thus: JHH-DIPG-1 glioma cell viability, MIPE5.0 library, CellTiter-Glo luminescence, qHTS (AID 1347067; cut-off not given, nearly all actives have AC50 up to about 26 µM;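 further: cells exposed to compound for 48 hours before readout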). The following applies: JHH-DIPG-1 glioma viability, CellTiter-Glo ATP luminescence.
A short description of test [5]: SU-DIPG-XXV glioma cell viability, MIPE5.0 library, qHTS (AID 1347068; cut-off not given, nearly all actives have IC50 up to about 30 µM;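 on IC50: cells exposed to compound for 48 hours before viability readout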).
Test [6] is described as follows: sensitizers of A549 cells to miR-34 induction, primary screen, imaging, A549 dox-inducible miR-34, nuclei and caspase counts (AID 1347080;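 active means compounds whose cell count with miR-34 switched on is under 0.7 times the count with it off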). The following applies: A549 miR-34 inducible, Hoechst nuclei count, 48 h.
A short description of test [7]: survival rescue of mitochondrial mutant cells in low glucose, primary screen, MELAS cybrids, Rieske KO mouse fibroblasts, CellTiter-Glo (AID 1508586;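 active means mean z-score across replicates of 1.96 or higher in either the MELAS or the Rieske mutant cell line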;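 further: z relative to plate mean and SD of compound and empty wells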).
A short description of test [8]: modifiers of HSF1 nuclear foci, imaging, Selleck Cancer Library (AID 1347162; in the data active means plate-normalised HSF1 focus index below about 0.46). The following applies: human cells, at 10 µM; SSMD: measured here: HSF1 foci SSMD mean; cell count: measured here: cell number; plate-normalised HSF1 focus index: stronger effect = lower value.
Test [9] in a line: phospholipid biosynthesis inhibitors in animal cells, primary screen, cell-based, LOPAC library, screen 4 (AID 1347384; call rule not given here). The following applies: phospholipid biosynthesis inhibition screen, at 10 µM.
Test [10] can be described thus: ovarian cancer cell viability with rucaparib, profiling panel, oncology-focused library, rucaparib conditional (AID 1508598). To be noted: patient-derived ovarian cancer cells, CellTiter-Glo viability, 144 h, stronger effect = lower value.
Where [11] appears, read: stronger effect = lower value, cell number ratio, induced over uninduced.
Where [12] appears, read: measured here: relative caspase fold change +Dox/-Dox.
The mark [13] stands for this setting: measured here: total cells with miR-34 induction, stronger effect = lower value.
[14] abbreviates: measured here: total cells without miR-34 induction.
Setting [15] is: MELAS cybrid survival, CellTiter-Glo 48 h, stronger effect = higher value.
Setting [16] is: Rieske KO mouse fibroblast survival, CellTiter-Glo 72 h.

As usually defined, the AC50 is the midpoint of the concentration-response curve, whichever way the signal moves. As a reminder, the IC50 is the concentration that gives 50% inhibition. The viability is a read-out of living cells in per cent, often relative to untreated cells.

Each structure is given as a SMILES string. Records with an inconclusive call do not appear. Activity calls are given as the source filed them.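 How the source made its calls, unless noted: active means normalized viability below 100% at a tested concentration; inactive means the rest.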

Turning to `C=CC(=O)Nc1cccc(Nc2nc(Nc3ccc(N4CCN(C(C)=O)CC4)cc3OC)ncc2C(F)(F)F)c1`, the concentration at half-maximal activity (AC50) in test [1] was 1.48 µM (active); in test [2], 1.66 µM (active); in test [3], 0.742 µM (active); in test [4], 1.86 µM (active). Moreover, the IC50 in test [5] was 1.32 µM (active). Also, the fold change in test [6] (setting [11]) was 0.925 (inactive); in [6] (setting [12]), 0.348. The cell count stood at 2040 in test [6] (setting [13]) and 2210 in [6] (setting [14]). The z-score in test [7] (setting [15]) is -0.595 (inactive); in test [7] (setting [16]), 1.83.

For the compound `Cc1ccc(C(=O)Nc2ccc(CN3CCN(C)CC3)c(C(F)(F)F)c2)cc1C#Cc1cnc2[nH]ncc2c1`, the half-maximal activity concentration (AC50) is 0.0417 µM (active) in test [1], 0.0118 µM (active) in test [2], 0.0263 µM (active) in test [3] and 0.468 µM (active) in test [4]. In addition, the IC50 in test [5] was 0.332 µM (active). Besides, the values for the fold change in test [6] (setting [11]) and in [6] (setting [12]) were 0.928 (inactive) and 0.675, respectively. Also, the cell count was 506 in [6] (setting [13]) and 546 in test [6] (setting [14]). The z-score in [7] (setting [15]) is 0.831 (inactive); in test [7] (setting [16]) it was -6.34.

On to `CN1CCC(c2c(O)cc(O)c3c(=O)cc(-c4ccccc4Cl)oc23)C1CO` (stereo unspecified), for which the half-maximal activity concentration (AC50) was 0.934 µM (active) in test [1], 1.18 µM (active) in test [2], 1.18 µM (active) in test [3] and 1.18 µM (active) in test [4]. In addition, in test [5], the IC50 was 1.86 µM (active). Also, the fold change is 0.969 (inactive) in test [6] (setting [11]) and 0.481 in test [6] (setting [12]). The cell count in test [6] (setting [13]) amounted to 1620; in [6] (setting [14]), 1670. In addition, the z-score in [7] (setting [15]) is 0.124 (inactive); in test [7] (setting [16]), -6.97.

Consider `Cc1nnc(C(C)C)n1C1CC2CCC(C1)N2CC[C@H](NC(=O)C1CCC(F)(F)CC1)c1ccccc1` (stereo partly specified), for which the call in test [1], in test [2], in [3], in test [4], in [5] and in test [9] was inactive. In test [8], the SSMD turned out to be 0.747. The compound also yielded a cell count in test [8] of 6250. Further, the plate-normalised HSF1 focus index in [8] is 1.04 (inactive). Moreover, the viability in test [10] (at 0.000305 µM, OCI-C5x cells, with rucaparib 10 µM, 100% = cells with rucaparib alone) is 106% (inactive); in test [10] (at 0.000305 µM, OCI-C5x cells, without rucaparib) it was 101% (inactive); in test [10] (at 0.000305 µM, OCI-P5x cells, with rucaparib 20 µM, 100% = cells with rucaparib alone), 85.1% (active); in test [10] (at 0.000305 µM, OCI-P5x cells, without rucaparib) it was 83.1% (active); in [10] (at 0.00122 µM, OCI-C5x cells, with rucaparib 10 µM, 100% = cells with rucaparib alone), 107% (inactive); in test [10] (at 0.00122 µM, OCI-C5x cells, without rucaparib), 98.5% (active). Besides, the viability in [10] (at 0.00122 µM, OCI-P5x cells, with rucaparib 20 µM, 100% = cells with rucaparib alone) was 86.3% (active); in test [10] (at 0.00122 µM, OCI-P5x cells, without rucaparib), 79.3% (active); in [10] (at 0.00488 µM, OCI-C5x cells, with rucaparib 10 µM, 100% = cells with rucaparib alone) it was 105% (inactive); in [10] (at 0.00488 µM, OCI-C5x cells, without rucaparib), 107% (inactive); in test [10] (at 0.00488 µM, OCI-P5x cells, with rucaparib 20 µM, 100% = cells with rucaparib alone) it was 86.7% (active); in test [10] (at 0.00488 µM, OCI-P5x cells, without rucaparib), 91.1% (active). The viability was 113% (inactive) in test [10] (at 0.0195 µM, OCI-C5x cells, with rucaparib 10 µM, 100% = cells with rucaparib alone); 107% (inactive) in test [10] (at 0.0195 µM, OCI-C5x cells, without rucaparib); 90.9% (active) in test [10] (at 0.0195 µM, OCI-P5x cells, with rucaparib 20 µM, 100% = cells with rucaparib alone); 90.2% (active) in test [10] (at 0.0195 µM, OCI-P5x cells, without rucaparib); 117% (inactive) in test [10] (at 0.0781 µM, OCI-C5x cells, with rucaparib 10 µM, 100% = cells with rucaparib alone); 107% (inactive) in [10] (at 0.0781 µM, OCI-C5x cells, without rucaparib). The viability was 96% (active) in test [10] (at 0.0781 µM, OCI-P5x cells, with rucaparib 20 µM, 100% = cells with rucaparib alone); 94% (active) in test [10] (at 0.0781 µM, OCI-P5x cells, without rucaparib); 111% (inactive) in test [10] (at 0.313 µM, OCI-C5x cells, with rucaparib 10 µM, 100% = cells with rucaparib alone); 99.8% (active) in [10] (at 0.313 µM, OCI-C5x cells, without rucaparib); 95.9% (active) in test [10] (at 0.313 µM, OCI-P5x cells, with rucaparib 20 µM, 100% = cells with rucaparib alone); 94.1% (active) in test [10] (at 0.313 µM, OCI-P5x cells, without rucaparib). Besides, the viability in test [10] (at 1.25 µM, OCI-C5x cells, with rucaparib 10 µM, 100% = cells with rucaparib alone) was 118% (inactive); in test [10] (at 1.25 µM, OCI-C5x cells, without rucaparib), 108% (inactive); in test [10] (at 1.25 µM, OCI-P5x cells, with rucaparib 20 µM, 100% = cells with rucaparib alone), 98.8% (active); in test [10] (at 1.25 µM, OCI-P5x cells, without rucaparib), 93.2% (active); in test [10] (at 5 µM, OCI-C5x cells, with rucaparib 10 µM, 100% = cells with rucaparib alone), 108% (inactive); in test [10] (at 5 µM, OCI-C5x cells, without rucaparib) it was 112% (inactive). Moreover, the viability is 96.7% (active) in [10] (at 5 µM, OCI-P5x cells, with rucaparib 20 µM, 100% = cells with rucaparib alone) and 95.4% (active) in [10] (at 5 µM, OCI-P5x cells, without rucaparib).

As for `CCC(=O)Nc1cccc(Oc2nc(Nc3ccc(N4CCN(C)CC4)cc3OC)ncc2Cl)c1`, the half-maximal activity concentration (AC50) in [1] was 9.34 µM (active); in test [2], 10.5 µM (active); in [3] it was 7.42 µM (active); in test [4], 18.6 µM (active). In addition, the outcome in [5] was inactive. Also, the fold change in [6] (setting [11]) is 0.756 (inactive); in test [6] (setting [12]), 0.553. In addition, the cell count in test [6] (setting [13]) amounted to 3260; in test [6] (setting [14]), 4310. Further, the z-score in test [7] (setting [15]) was -0.403 (inactive); in [7] (setting [16]) it was 0.64.

For the compound `Cc1cc(Nc2ncc(Cl)c(Nc3ccccc3S(=O)(=O)C(C)C)n2)c(OC(C)C)cc1C1CCNCC1`, the half-maximal activity concentration (AC50) in test [1] was 2.95 µM (active); in test [2], 1.32 µM (active); in test [3] it was 0.934 µM (active); in test [4], 1.66 µM (active). For the same compound, the half-maximal inhibitory concentration (IC50) in test [5] was 3.32 µM (active). Also, the fold change in [6] (setting [11]) was 0.935 (inactive); in [6] (setting [12]), 0.748. For the same compound, the cell count is 3290 in [6] (setting [13]) and 3520 in test [6] (setting [14]). The z-score in test [7] (setting [15]) was -0.455 (inactive); in test [7] (setting [16]), -0.428.

Values taken from PubChem BioAssay.
